From publication PMC5540273 (PLoS ONE, 2017)
Several values for one entry are separate records, joined by “and”; a condition that tells them apart may be missing. Identical values can stand only once. Like-named read-outs stand apart in the source and are kept apart here.

Experiments:
[1] = tested on: PIKFYVE; settings: concentration: 1 μM, replicates: in singlicate, n = 1
[2] = tested on: PIM1; settings: concentration: 1 μM, replicates: in singlicate, n = 1
[3] = tested on: PIM2; settings: concentration: 1 μM, replicates: in singlicate; n = 1
[4] = tested on: PIM3; settings: concentration: 1 μM, replicates: in singlicate, n = 1
[5] = tested on: PIP5K1A; settings: concentration: 1 μM, replicates: in singlicate, n = 1
[6] = tested on: PIP5K1C; settings: concentration: 1 μM, replicates: in singlicate, n = 1
[7] = tested on: PIP5K2B; settings: concentration: 1 μM, replicates: in singlicate, n = 1
[8] = tested on: T1, PIP5K2C; settings: concentration: 1 μM, replicates: in singlicate, n = 1
T1 construct: gene PIP4K2C

[9] = tested on: T2, PKAC-alpha; settings: concentration: 1 μM, replicates: in singlicate, n = 1
T2 construct: gene PRKACA

[10] = tested on: T3, PKAC-beta; settings: concentration: 1 μM, replicates: in singlicate, n = 1
T3 construct: gene PRKACB
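Note: KINOMEscan kinase panel screen.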

| SMILES | %Inh [1] | %Inh [2] | %Inh [3] | %Inh [4] | %Inh [5] | %Inh [6] | %Inh [7] | %Inh [8] | %Inh [9] | %Inh [10] | %Inh ([1]; 1 µM) | %Inh ([5]; 1 µM) | %Inh ([6]; 1 µM) | %Inh ([7]; 1 µM) | %Inh ([8]; 1 µM) | %Inh ([9]; 1 µM) | %Inh ([10]; 1 µM) | %Inh ([2]; 1 µM) | %Inh ([4]; 1 µM) |
| --- | --- | --- | --- | --- | --- | --- | --- | --- | --- | --- | --- | --- | --- | --- | --- | --- | --- | --- | --- |
| NS(=O)(=O)c1cccc(-c2ccc3ncc(N4CCOCC4)nc3c2)c1 [GSK1535721] | 11% | 14% | 0% | 0% | 0% | 48% | 11% | 75% | 0% | 0% | – | – | – | – | – | – | – | – | – |
| N#Cc1c(N2CCOCC2)sc(-c2ccn[nH]2)c1-c1ccc(Cl)cc1 | 44% | 18% | 0% | 16% | 0% | 0% | 7% | 0% | 0% | 0% | – | – | – | – | – | – | – | – | – |
| Fc1ccc(-c2ncn(CCCN3CCOCC3)c2-c2ccccn2)cc1 [SB-211742] | 9% | 0% | 8% | 0% | 22% | 47% | 0% | 27% | 0% | 32% | – | – | – | – | – | – | – | – | – |
| CCc1ccnc(/C=C/c2n[nH]c3cc(Sc4ccccc4C(=O)NC)ccc23)c1 | 0% | 0% | 0% | 0% | 5% | 0% | 27% | 0% | 0% | 0% | – | – | – | – | – | – | – | – | – |
| COc1ccc(Nc2ncc(C#N)c(Nc3ccccc3C(N)=O)n2)cc1N1CCN(C)CC1.Cl [GSK1558669] | 94.4% | 97.4% | 0% | 93.3% | 56% | 65% | 90% | 90.6% | 76% | 76% | – | – | – | – | – | – | – | – | – |
| CN1c2ccc(NCc3ccc(F)cc3)cc2-c2c(cnn2C)S1(=O)=O | 32% | 0% | 2% | 0% | 31% | 31% | 0% | 3% | 9% | 0% | – | – | – | – | – | – | – | – | – |
| COc1ccc(Nc2nccc(N3CCC(NC(=O)Nc4cccc(C(C)=O)c4)C3)n2)cc1 (stereo not drawn) [GSK1379731] | 0% | 0% | 0% | 0% | 0% | 24% | 12% | 3% | 2% | 0% | – | – | – | – | – | – | – | – | – |
| COc1cc2ncn(-c3cc(OCc4sccc4Cl)c(C(N)=O)s3)c2cc1OC [GSK448459] | 0% | 11% | 0% | 0% | 41% | 79% | 20% | 50% | 0% | 0% | – | – | – | – | – | – | – | – | – |
| CNc1ncnc2[nH]ncc12 [SKF-18355] | 11% | 0% | 8% | 0% | 22% | 0% | 0% | 0% | 31% | 16% | – | – | – | – | – | – | – | – | – |
| O=C(NCCNc1ccnc(Nc2ccc(F)cc2)n1)Nc1ccccc1F [GSK1379880] | 0% | 0% | 0% | 0% | 0% | 24% | 0% | 38% | 8% | 0% | – | – | – | – | – | – | – | – | – |
| c1ccc(-c2n[nH]cc2-c2ccnc3ccccc23)nc1 [GW271431] | 0% | 8% | 0% | 3% | 0% | 0% | 15% | 4% | 9% | 14% | – | – | – | – | – | – | – | – | – |
| Cl.Nc1ncnc2occ(-c3ccc(NC(=O)Nc4cc(C(F)(F)F)ccc4F)cc3)c12 [SB-707548] | 25% | 23% | 0% | 0% | 28% | 57% | 36% | 45% | 9% | 0% | – | – | – | – | – | – | – | – | – |
| Cn1ccc2ncnc(Oc3ccc(NC(=O)Nc4ccncc4)c(Cl)c3)c21 | 8% | 0% | 13% | 1% | 24% | 5% | 11% | 0% | 1% | 2% | – | – | – | – | – | – | – | – | – |
| CC(C)(CN)c1nc(-c2ccc(Cl)c(O)c2)c(-c2ccncc2)[nH]1.O=C(O)C(F)(F)F [SB-477794] | – | 0% | 0% | 0% | – | – | – | – | – | – | 31% and 49% | 40% and 61% | 3% and 61% | 0% and 19% | 64% and 49% | 86% and 87% | 56% and 89% | – | – |
| NCCNS(=O)(=O)c1ccc(-c2ccnc3[nH]ccc23)cc1 [GSK977617] | 0% | – | 0% | – | – | – | – | – | – | – | – | 61% and 30% | 83% and 62% | 76% and 35% | 17% and 13% | 99.3% and 98.8% | 99.2% and 98.3% | 56% and 35% | 40% and 0% |
| Nc1nccc(-c2c(-c3ccc(F)cc3)ncn2C2CCN(CC(F)(F)F)CC2)n1 [SB-236560] | 59% | 0% | 0% | 0% | 47% | 7% | 0% | 60% | 0% | 11% | – | – | – | – | – | – | – | – | – |
| c1ccc(-c2cc(-c3c[nH]nc3-c3ccccn3)ccn2)cc1 [GW576604] | 0% | 0% | 0% | 0% | 19% | 58% | 0% | 30% | 5% | 0% | – | – | – | – | – | – | – | – | – |

| SMILES | %Inh [1] | %Inh [2] | %Inh [3] | %Inh [4] | %Inh [5] | %Inh [6] | %Inh [7] | %Inh [8] | %Inh [9] | %Inh [10] | %Inh ([1]; 1 µM) | %Inh ([5]; 1 µM) | %Inh ([6]; 1 µM) | %Inh ([7]; 1 µM) | %Inh ([8]; 1 µM) | %Inh ([9]; 1 µM) | %Inh ([10]; 1 µM) | %Inh ([2]; 1 µM) | %Inh ([4]; 1 µM) |
| --- | --- | --- | --- | --- | --- | --- | --- | --- | --- | --- | --- | --- | --- | --- | --- | --- | --- | --- | --- |
| Cc1cccc(Cn2ccn3c(=O)cc(N4CCOCC4)nc23)c1 [GSK2297542] | 0% | 29% | 0% | 13% | 0% | 36% | 2% | 6% | 16% | 1% | – | – | – | – | – | – | – | – | – |
| O=c1cc(N2CCOCC2)nc2n(Cc3cccc4ccccc34)ccn12 [GSK2333389] | 0% | 0% | 0% | 0% | 0% | 0% | 40% | 0% | 0% | 8% | – | – | – | – | – | – | – | – | – |
| COC(=O)Nc1nc2cc(Oc3ccc(NC(=O)Nc4cc(F)ccc4F)cc3)ccc2[nH]1.Cl [GW701424] | 31% | 13% | 0% | 2% | 41% | 9% | 14% | 40% | 0% | 0% | – | – | – | – | – | – | – | – | – |
| O=c1cc(N2CCOCC2)nc2n(Cc3cccc(Cl)c3Cl)c(C3CC3)nn12 [GSK2358994] | 0% | 0% | 22% | 0% | 0% | 0% | 0% | 0% | 25% | 5% | – | – | – | – | – | – | – | – | – |
| O=C(NCCCN1CCOCC1)c1cccc(Nc2nccc(Nc3ccc(Oc4ccccc4)cc3)n2)c1 [GW663929] | 37% | 22% | 0% | 4% | 18% | 0% | 0% | 83% | 4% | 0% | – | – | – | – | – | – | – | – | – |
| COc1ccc(CNC(=O)NC2CCN(c3ccnc(Nc4ccc(OC)cc4)n3)C2)cc1 (stereo not drawn) [GSK1379727] | 29% | 0% | 0% | 0% | 0% | 57% | 4% | 33% | 0% | 0% | – | – | – | – | – | – | – | – | – |
| Fc1ccc(-c2nn3c(OCC(F)(F)F)cccc3c2-c2ccncc2)cc1 [GW514784] | 51% | 0% | 0% | 0% | 50% | 69% | 18% | 32% | 6% | 32% | – | – | – | – | – | – | – | – | – |
| Cc1nnc(-c2ccc3ncc(-c4ccc(S(C)=O)cc4)n3c2)o1 (stereo not drawn) | 0% | 0% | 2% | 0% | 2% | 0% | 39% | 0% | 2% | 8% | – | – | – | – | – | – | – | – | – |
| Cc1ccc(C(=O)NCC(N)=O)cc1-n1c(C)cc(OCc2ccc(F)cc2F)c(Br)c1=O | 20% | 23% | 19% | 17% | 14% | 46% | 0% | 31% | 7% | 0% | – | – | – | – | – | – | – | – | – |
| NS(=O)(=O)c1cccc(-c2ccc3nccc(-c4cccc(S(N)(=O)=O)c4)c3c2)c1 [GW867253] | 21% | 3% | 0% | 9% | 21% | 0% | 0% | 41% | 0% | 0% | – | – | – | – | – | – | – | – | – |
| CCn1cnc2c(N)ncnc21 [GW345098] | 0% | 0% | 0% | 0% | 0% | 0% | 0% | 0% | 8% | 14% | – | – | – | – | – | – | – | – | – |
| Cl.Cl.Cl.Fc1ccc(-c2ncn(C3CCNCC3)c2-c2ccnc(Nc3ccccc3)n2)cc1 [SB-238039] | – | – | 0% | – | – | – | – | – | – | – | 5% and 24% | 46% and 0% | 25% and 0% | 24% and 0% | 48% and 41% | 64% and 46% | 73% and 65% | 15% and 2% | 19% and 0% |
| O=C(Nc1n[nH]c2cc(-c3cccc(F)c3)ccc12)C1CC1 [SB-735464] | 0% | 2% | 0% | 4% | 37% | 18% | 5% | 11% | 3% | 6% | – | – | – | – | – | – | – | – | – |
| Cn1cc(-c2ccc3c(c2)CCN3C(=O)Cc2ccccc2Cl)c2c(N)ncnc21 [GSK2608885] | 0% | 10% | 0% | 0% | 0% | 7% | 0% | 90.5% | 45% | 34% | – | – | – | – | – | – | – | – | – |
| CN(C1=C(c2ccccc2)C(=O)NC1=O)c1ccccc1 [SB-334860] | 10% | 19% | 0% | 0% | 8% | 37% | 7% | 10% | 4% | 0% | – | – | – | – | – | – | – | – | – |
| COCCNC(=O)c1ccc(-c2cc(C(=O)NC3CC3)cc(F)c2C)cc1 [GW868318] | 43% | 15% | 3% | 29% | 1% | 0% | 0% | 0% | 9% | 37% | – | – | – | – | – | – | – | – | – |
